Source: PubChem BioAssay (NCI)
Compounds without any hit were thinned out: in the full panel of roughly 83,000, 20% have a hit.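 Step 1: grow cells in 96-well plates. Step 2: add test compound at a single concentration. Step 3: incubate 48 h. Step 4: record percent growth.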 Active and inactive are the calls of the source. Rule for the calls: active = growth percent below 10; inactive = the rest. Where a SMILES comes first, the peptide text is derived from it. [ ]: non-standard residue; d: D form. ξ: configuration not given here. ξD = NC(CC(=O)O)C(=O)O

What was measured:
Assay in all cases: NCI-60 one-dose screen, 48 h (100 = growth as untreated, 0 = no growth, -100 = all killed)
Details in all cases: 10 µM unless noted
RPMI-8226 leukemia = test system: RPMI-8226 leukemia
OVCAR-8 ovarian = test system: OVCAR-8 ovarian
OVCAR-5 ovarian = test system: OVCAR-5 ovarian
OVCAR-4 ovarian = test system: OVCAR-4 ovarian
SK-OV-3 ovarian = test system: SK-OV-3 ovarian
IGROV1 ovarian = test system: IGROV1 ovarian
OVCAR-3 ovarian = test system: OVCAR-3 ovarian
HS 578T breast = test system: HS 578T breast
NCI/ADR-RES ovarian = test system: NCI/ADR-RES ovarian

Measured: growth

CCOc1cc(F)c([N+](=O)[O-])cc1[N+](=O)[O-]
inactive: RPMI-8226 leukemia 24.2% | OVCAR-8 ovarian 19.6% | OVCAR-5 ovarian 77.9% | OVCAR-4 ovarian 46.9% | SK-OV-3 ovarian 99.3% | IGROV1 ovarian 91.9% | OVCAR-3 ovarian 46.7% | HS 578T breast 90.6% | NCI/ADR-RES ovarian 11.8%

N#C/C(=N\Nc1ccc(Cl)cc1)C(=O)C1CC1
inactive: RPMI-8226 leukemia 44.4% | OVCAR-8 ovarian 63.3% | OVCAR-5 ovarian 91.9% | OVCAR-4 ovarian 31.2% | SK-OV-3 ovarian 65.6% | IGROV1 ovarian 54.2% | OVCAR-3 ovarian 39.8% | HS 578T breast 23.7% | NCI/ADR-RES ovarian 79.8%

COc1cc(NC(=O)C2=C(C)NC(C)=C(C(=O)Nc3cc(OC)c(Cl)cc3OC)C2c2cccc([N+](=O)[O-])c2)c(OC)cc1Cl
active: HS 578T breast 8.61%
inactive: RPMI-8226 leukemia 25.6% | OVCAR-8 ovarian 38.3% | OVCAR-5 ovarian 34.4% | OVCAR-4 ovarian 39.4% | SK-OV-3 ovarian 52.1% | IGROV1 ovarian 11.4% | OVCAR-3 ovarian 32.3% | NCI/ADR-RES ovarian 22%

CCc1cccc(CC)c1N1C(=O)C=CC1=O
inactive: OVCAR-8 ovarian 112% | OVCAR-5 ovarian 116% | OVCAR-4 ovarian 111% | SK-OV-3 ovarian 121% | OVCAR-3 ovarian 97% | HS 578T breast 108% | NCI/ADR-RES ovarian 118%

O=C(c1ccccc1)c1ccc(O)c2ncccc12
active: OVCAR-8 ovarian 8.06% | OVCAR-3 ovarian -36.7%
inactive: OVCAR-5 ovarian 68% | OVCAR-4 ovarian 15.4% | SK-OV-3 ovarian 49.8% | IGROV1 ovarian 17% | HS 578T breast 52.7%

CC(C)(C)c1ccc(CCO)cc1
inactive: RPMI-8226 leukemia 112% | OVCAR-8 ovarian 95.8% | OVCAR-5 ovarian 91.4% | OVCAR-4 ovarian 99.4% | SK-OV-3 ovarian 100% | OVCAR-3 ovarian 116% | HS 578T breast 135% | NCI/ADR-RES ovarian 101%

Cc1ccc2c(c1)sc(-c1ccc(N(C)C)cc1)[n+]2C
inactive: OVCAR-8 ovarian 16.3% | OVCAR-5 ovarian 14.4% | OVCAR-4 ovarian 20.3% | HS 578T breast 20.3% | NCI/ADR-RES ovarian 81.3%
active: RPMI-8226 leukemia -56.7% | SK-OV-3 ovarian -14.2% | IGROV1 ovarian 8.14% | OVCAR-3 ovarian -14.8%

O=C(Cc1nc2cc(Cl)c(Cl)cc2nc1CC(=O)c1ccccc1)c1ccccc1
inactive: RPMI-8226 leukemia 25.7% | OVCAR-8 ovarian 73.3% | OVCAR-5 ovarian 77.5% | OVCAR-4 ovarian 74.4% | SK-OV-3 ovarian 77.4% | IGROV1 ovarian 61% | OVCAR-3 ovarian 81.5% | HS 578T breast 58.8% | NCI/ADR-RES ovarian 74.6%

CCCCCCCCCCCC[S+](C)CC(=O)[O-] (stereo not drawn)
inactive: RPMI-8226 leukemia 26.6% | OVCAR-8 ovarian 45.5% | OVCAR-5 ovarian 56.5% | OVCAR-4 ovarian 48.1% | SK-OV-3 ovarian 41.3% | IGROV1 ovarian 12.8% | OVCAR-3 ovarian 57.6% | HS 578T breast 36.7% | NCI/ADR-RES ovarian 99.8%

CCCCCCCCCCCCCCCc1ccc(C(=O)C[n+]2ccccc2)cc1
active: RPMI-8226 leukemia -62.2% | OVCAR-8 ovarian -46.7% | OVCAR-5 ovarian -44.1% | SK-OV-3 ovarian -50.7% | OVCAR-3 ovarian -93.1% | HS 578T breast -37.3% | NCI/ADR-RES ovarian -21.5%
inactive: OVCAR-4 ovarian 34.9%

CN(C)CC(C)(CN(C)C)C(=O)/C=C/c1c(Cl)cccc1Cl
active: RPMI-8226 leukemia -4.62% | OVCAR-8 ovarian -26.2% | OVCAR-3 ovarian -31.3% | NCI/ADR-RES ovarian -29.7%
inactive: OVCAR-5 ovarian 53.1% | OVCAR-4 ovarian 62.2% | SK-OV-3 ovarian 91.9% | IGROV1 ovarian 73.6% | HS 578T breast 71.9%

CCOC(=O)c1[nH]c(C#N)c(C(=O)OCC)c1C
inactive: OVCAR-8 ovarian 94.8% | OVCAR-5 ovarian 102% | OVCAR-4 ovarian 97.7% | SK-OV-3 ovarian 117% | IGROV1 ovarian 101% | OVCAR-3 ovarian 114% | HS 578T breast 124% | NCI/ADR-RES ovarian 106%

c1ccc2sc(SSN3CC4CCC(CC4)C3)nc2c1
inactive: RPMI-8226 leukemia 111% | OVCAR-8 ovarian 106% | OVCAR-5 ovarian 112% | OVCAR-4 ovarian 102% | SK-OV-3 ovarian 108% | IGROV1 ovarian 14.6% | OVCAR-3 ovarian 150% | HS 578T breast 92.7% | NCI/ADR-RES ovarian 108%

CN(C)c1ccc(/C=C/c2nccc3ccccc23)cc1
inactive: RPMI-8226 leukemia 72% | OVCAR-8 ovarian 87.9% | OVCAR-5 ovarian 89.4% | OVCAR-4 ovarian 103% | SK-OV-3 ovarian 99.2% | IGROV1 ovarian 78.5% | OVCAR-3 ovarian 81.6% | NCI/ADR-RES ovarian 78.4%

CCc1oc2ccccc2c1C(=O)c1cc(Br)c(O)c(Br)c1
inactive: RPMI-8226 leukemia 34.7% | OVCAR-8 ovarian 79.2% | OVCAR-5 ovarian 124% | OVCAR-4 ovarian 67% | SK-OV-3 ovarian 95.8% | IGROV1 ovarian 72.2% | OVCAR-3 ovarian 58.2% | NCI/ADR-RES ovarian 44.1%

CCC1CCCCN1C(=S)N/N=C(\C)c1ccccn1 (stereo not drawn)
inactive: OVCAR-5 ovarian 30.1%
active: OVCAR-8 ovarian 9.93% | OVCAR-4 ovarian -50.2% | SK-OV-3 ovarian 8.27% | IGROV1 ovarian 2.61% | OVCAR-3 ovarian -18.9% | HS 578T breast -3.92% | NCI/ADR-RES ovarian 5.77%

CCCCCCCCCCCC[n+]1ccccc1 (tested in a mixture with another compound)
inactive: NCI/ADR-RES ovarian 55.3%
active: RPMI-8226 leukemia -56.2% | OVCAR-8 ovarian -30.2% | OVCAR-5 ovarian -22.6% | OVCAR-4 ovarian 4% | SK-OV-3 ovarian -18.4% | OVCAR-3 ovarian -63.1%

NCC(=O)NC(CC(=O)O)C(=O)O (stereo not drawn) (H-Gly-[ξD]-OH)
inactive: RPMI-8226 leukemia 111% | OVCAR-8 ovarian 107% | OVCAR-5 ovarian 107% | OVCAR-4 ovarian 104% | SK-OV-3 ovarian 108% | IGROV1 ovarian 107% | OVCAR-3 ovarian 125% | HS 578T breast 99% | NCI/ADR-RES ovarian 104%

CCC1C[N+]2=C(c3cc(OC)c(OC)cc3CC2)c2c1cc1n2CCc2cc(OC)c(OC)cc2-1 (stereo not drawn)
inactive: RPMI-8226 leukemia 11.6% | OVCAR-8 ovarian 32.4% | OVCAR-5 ovarian 79.7% | OVCAR-4 ovarian 14.7% | SK-OV-3 ovarian 94.9% | OVCAR-3 ovarian 10% | HS 578T breast 42.4% | NCI/ADR-RES ovarian 101%

CN1CSC(=S)N(Cc2ccccc2)C1
inactive: RPMI-8226 leukemia 31.4% | OVCAR-8 ovarian 97.8% | OVCAR-5 ovarian 103% | OVCAR-4 ovarian 112% | SK-OV-3 ovarian 114% | IGROV1 ovarian 92.9% | OVCAR-3 ovarian 65% | HS 578T breast 108% | NCI/ADR-RES ovarian 102%

COc1cccc2c1C(=O)c1c(O)c3c(c(O)c1C2=O)C[C@@](O)(C(=O)CO)C[C@@H]3OC1CC(OC(C)=O)C(OC(C)=O)C(C)O1 (stereo partly drawn)
active: RPMI-8226 leukemia -43.5% | OVCAR-8 ovarian 0.76% | OVCAR-5 ovarian 1.32% | OVCAR-4 ovarian -4.7% | SK-OV-3 ovarian -10.4% | OVCAR-3 ovarian -41.2%

CC1C(c2ccccc2)OCCN1C(=S)Nc1ccc(S(=O)(=O)N2CCCCC2)cc1 (stereo not drawn)
inactive: RPMI-8226 leukemia 80.4% | OVCAR-8 ovarian 92.5% | OVCAR-5 ovarian 87.9% | OVCAR-4 ovarian 106% | SK-OV-3 ovarian 110% | IGROV1 ovarian 106% | OVCAR-3 ovarian 114% | HS 578T breast 85.8% | NCI/ADR-RES ovarian 92.4%

CCOC(=O)C1=C(C(=O)c2ccccc2)C(c2cccc([N+](=O)[O-])c2)C(C(=O)c2ccccc2)=C(C(=O)OCC)N1
inactive: RPMI-8226 leukemia 32.8% | OVCAR-8 ovarian 96.8% | OVCAR-5 ovarian 87.7% | OVCAR-4 ovarian 92.2% | SK-OV-3 ovarian 96.8% | IGROV1 ovarian 97.5% | OVCAR-3 ovarian 96.1% | HS 578T breast 90.1% | NCI/ADR-RES ovarian 90.9%

O=C(Cc1nc2cc(Cl)c(Cl)cc2nc1CC(=O)c1cccnc1)c1cccnc1
inactive: RPMI-8226 leukemia 45.1% | OVCAR-8 ovarian 77.6% | OVCAR-5 ovarian 103% | OVCAR-4 ovarian 83.9% | SK-OV-3 ovarian 94.7% | IGROV1 ovarian 73.6% | OVCAR-3 ovarian 78.5% | HS 578T breast 76%

COc1ccc2nc3cc([N+](=O)[O-])ccc3c(NNc3ccccc3)c2c1
inactive: RPMI-8226 leukemia 62.1% | OVCAR-8 ovarian 81.7% | OVCAR-4 ovarian 72.8% | SK-OV-3 ovarian 71.9% | IGROV1 ovarian 88.2% | OVCAR-3 ovarian 72.6% | NCI/ADR-RES ovarian 84.6%

Cc1nc([N+](=O)[O-])c(Sc2nncc(-c3ccccc3)n2)n1C
inactive: RPMI-8226 leukemia 62.5% | OVCAR-8 ovarian 89.4% | OVCAR-5 ovarian 79.7% | OVCAR-4 ovarian 83.7% | SK-OV-3 ovarian 109% | IGROV1 ovarian 89.7% | OVCAR-3 ovarian 78.5% | HS 578T breast 99.1% | NCI/ADR-RES ovarian 81.3%

O=C(/C=C/c1ccccc1)c1ccccc1O
inactive: RPMI-8226 leukemia 26.6% | OVCAR-8 ovarian 87.7% | OVCAR-5 ovarian 91.1% | OVCAR-4 ovarian 87.6% | SK-OV-3 ovarian 107% | IGROV1 ovarian 76.5% | OVCAR-3 ovarian 89% | HS 578T breast 94.7% | NCI/ADR-RES ovarian 93.8%

CCN(CC)c1ccc(/C=C\C(=O)c2ccc(NC(C)=O)cc2)cc1
inactive: RPMI-8226 leukemia 76.9% | OVCAR-8 ovarian 76% | OVCAR-5 ovarian 68.5% | OVCAR-4 ovarian 90.6% | SK-OV-3 ovarian 69.2% | IGROV1 ovarian 75.5% | OVCAR-3 ovarian 104% | HS 578T breast 55.1% | NCI/ADR-RES ovarian 37.9%
